This note sets out measurements from PubChem BioAssay.

Each structure is given as a SMILES string. The source made the active and inactive calls.

Experiment [1] deals with Human papillomavirus type 1a protein E7 (residues 44-93). Nature of the experiment: small molecules binding HPV E7 44-93 – biochemical, small-molecule microarray, residues 44-93, 635 nm fluorescence, primary screen (AID 1108).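 Note: E7 fragment applied at 1 µg/mL in TBST for 1 h at 4 C; score combines spot fluorescence with its signal to noise ratio.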 The note with it: fluorescence 635 nm, higher = more signal.
The nature of experiment [2]: hepatitis C replication reporter changes, two-sided – Huh7 cells, luciferase reporter, HCV replication inhibitor project, primary screen (AID 1109).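 Note: huh7 hepatoma cells harbouring a luciferase neomycin HCV replicon reporter; luciferase luminescence as measure of HCV replicon replication; test concentration not given here.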 The note with it: Huh7 HCV replicon luciferase reporter, 48 h; higher = more signal.
The target in experiment [3] is Left-right determination factor 2 (Homo sapiens) (UniProt O00292). The experiment can be described thus: small molecules binding LEFTY2 protein – biochemical, small-molecule microarray, 635 nm fluorescence scan, primary screen (AID 1110). The note with it: higher = more signal.
The target of experiment [4] is Calmodulin-1 (Homo sapiens) (UniProt P0DP23). Nature of the experiment: small molecules binding calmodulin-1 with EGTA – biochemical, small-molecule microarray, Cy5-labelled CALM1, profiling panel (AID 1111).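 Note: labelled calmodulin applied in Tris saline Tween buffer holding calcium plus EGTA and DTT.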 To be noted: Cy5-CALM1 binding fluorescence, higher = more signal.
Experiment [5] shares this target. Nature of the experiment: small molecules binding Ca-loaded calmodulin-1 – biochemical, small-molecule microarray, Cy5-labelled CALM1, plus calcium, artefact control for SMM control-protein annotation, profiling panel (AID 1112).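 Note: score merges spot fluorescence with signal to noise from triplicate slides.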 The note with it: Cy5-CALM1 binding fluorescence, higher = more signal.
Experiment [6] in a line: probe aWnt5a binding to arrayed compounds – biochemical, biotinylated probe, 635/667 nm fluorescence, primary screen (AID 1113).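 Note: score merges 667 nm fluorescence intensity with signal-to-noise per printed feature.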 The note with it: small-molecule microarray, higher = more signal.
Experiment [7] can be described thus: probe aShh binding to arrayed compounds – biochemical, biotinylated probe, 635/667 nm fluorescence, primary screen (AID 1114).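 Note: probe is biotin-labelled aShh protein from a stem cell growth factor screen; measures binding of labelled protein to compounds printed on the slide; score merges feature fluorescence at 667 nm with signal-to-noise.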 To be noted: small-molecule microarray, higher = more signal.
Experiment [8] in a line: probe aNog binding to arrayed compounds – biochemical, biotinylated probe, 635/667 nm fluorescence, primary screen (AID 1115).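 Note: probe is biotinylated aNog protein used at 0.15 µg/mL for 1 h at 4 C; z-score combines 667 nm fluorescence of each spot with its signal to noise.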 To be noted: small-molecule microarray, higher = more signal.
Experiment [9] addresses Torsin-1A-interacting protein 1 (Homo sapiens) (UniProt Q5JTV8). The experiment can be described thus: compound microarray binding of lysate hLAP1 – cell lysate, small-molecule microarray, COS7 lysate, 635/667 nm fluorescence, primary screen (AID 1116). The note with it: 635 nm fluorescence, higher = more signal.
Experiment [10] has as its target Alpha-bungarotoxin (Bungarus multicinctus) (UniProt P60615). The experiment can be described thus: compounds binding labelled alpha-BTX control protein – biochemical, small-molecule microarray, Alexa647 label, 635/667 nm fluorescence, artefact control for SMM control protein annotation, profiling panel (AID 1117). To be noted: alpha-BTX-A647 binding fluorescence, higher = more signal.

For experiment [11], the target named is Albumin (Bos taurus) (UniProt P02769). The experiment can be described thus: compounds binding labelled BSA control protein – biochemical, small-molecule microarray, Alexa647 label, 635/667 nm fluorescence, artefact control for SMM control protein annotation, profiling panel (AID 1118).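 Note: score merges 667 nm emission intensity and signal-to-noise per printed compound spot.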 The note with it: BSA-A647 binding, fluorescence 635 nm, higher = more signal.

Experiment [12] can be described thus: probe aXIP binding to arrayed compounds – biochemical, NeuroSMM set, 635/667 nm fluorescence, primary screen (AID 1119).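 Note: probe is the protein aXip251-270 applied at 1 µg/mL to compound-printed slides; binding of probe to printed compounds measured as 667 nm fluorescence plus signal to noise.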 The note with it: small-molecule microarray, higher = more signal, called active from +8 up or from −8 down.
Experiment [13] can be described thus: probe aNOTCH3 binding on compound microarray – biochemical, small-molecule microarray, 635/667 nm fluorescence, primary screen (AID 1120).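 Note: probe is a biotin-tagged antibody raised against NOTCH3 rather than NOTCH3 protein; score merges spot fluorescence near 667 nm with spot signal to noise.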 To be noted: higher = more signal.
The nature of experiment [14]: probe aNOTCH2 binding on compound microarray – biochemical, small-molecule microarray, 635/667 nm fluorescence, primary screen (AID 1121).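 Note: score merges feature fluorescence read at 667 nm with its signal to noise.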 To be noted: higher = more signal.
The target of experiment [15] is Carbonic anhydrase 2 (Homo sapiens) (UniProt P00918). Nature of the experiment: compounds binding carbonic anhydrase 2 – biochemical, small-molecule microarray, Alexa647-labelled CAII, profiling panel (AID 1122). The note with it: CAII-A647 binding fluorescence, higher = more signal.
The nature of experiment [16]: COS7 lysate on small-molecule microarray, probe aHis, 635 nm (AID 1123).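 Note: z-score combines 667nm fluorescence intensity with signal-to-noise per printed compound spot.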 To be noted: COS7 cell lysate, fluorescence, higher = more signal.
Experiment [17] in a line: probe aLAP1 signal on lysate-treated microarray – cell lysate, small-molecule microarray, COS7 lysate, primary screen (AID 1124).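 Note: lysate comes from COS7 cells expressing LAP1 and is applied at 0.3 µg/mL; score merges spot fluorescence near 667 nm with signal-to-noise over triplicate slides.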 The note with it: probe aLAP1, fluorescence, higher = more signal.
Experiment [18] deals with Sam68 (KHDRBS1). Nature of the experiment: compounds binding KHDRBS1 protein – biochemical, small-molecule microarray, 635 nm fluorescence, primary screen (AID 1125).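 Note: score merges 667 nm channel intensity with signal to noise over triplicate slides.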 To be noted: higher = more signal.
The test system of experiment [19] is Chordin-like protein 2 (CHRDL2). Nature of the experiment: compounds binding chordin-like 2 – biochemical, small-molecule microarray, 635 nm fluorescence, primary screen (AID 1126).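 Note: printed compound slides probed with Chrdl2 protein at 4 µg/mL for 1 h at 4 C; score merges 667 nm emission intensity with signal to noise over three replicate slides.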 The note with it: fluorescence 635 nm, higher = more signal.
The target in experiment [20] is Concanavalin-A (Canavalia ensiformis) (UniProt P02866). Nature of the experiment: compounds binding concanavalin A lectin – biochemical, small-molecule microarray, Alexa647 label, 635 nm, artefact control for SMM control protein annotation, primary screen (AID 1127).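 Note: z combines 667 nm emission intensity with signal-to-noise across three replicate slides.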 The note with it: ConA-A647 binding fluorescence, higher = more signal.
Chain of Concanavalin-A (Canavalia ensiformis) (P02866 whole entry, looked up): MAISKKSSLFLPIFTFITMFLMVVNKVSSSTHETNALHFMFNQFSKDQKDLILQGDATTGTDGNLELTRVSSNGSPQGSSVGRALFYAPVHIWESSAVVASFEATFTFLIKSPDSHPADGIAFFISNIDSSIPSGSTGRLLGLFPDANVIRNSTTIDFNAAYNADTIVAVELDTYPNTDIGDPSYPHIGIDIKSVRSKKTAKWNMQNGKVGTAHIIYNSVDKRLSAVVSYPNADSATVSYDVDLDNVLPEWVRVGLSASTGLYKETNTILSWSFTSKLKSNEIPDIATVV

Chain of Albumin (Bos taurus) (P02769 whole entry, looked up): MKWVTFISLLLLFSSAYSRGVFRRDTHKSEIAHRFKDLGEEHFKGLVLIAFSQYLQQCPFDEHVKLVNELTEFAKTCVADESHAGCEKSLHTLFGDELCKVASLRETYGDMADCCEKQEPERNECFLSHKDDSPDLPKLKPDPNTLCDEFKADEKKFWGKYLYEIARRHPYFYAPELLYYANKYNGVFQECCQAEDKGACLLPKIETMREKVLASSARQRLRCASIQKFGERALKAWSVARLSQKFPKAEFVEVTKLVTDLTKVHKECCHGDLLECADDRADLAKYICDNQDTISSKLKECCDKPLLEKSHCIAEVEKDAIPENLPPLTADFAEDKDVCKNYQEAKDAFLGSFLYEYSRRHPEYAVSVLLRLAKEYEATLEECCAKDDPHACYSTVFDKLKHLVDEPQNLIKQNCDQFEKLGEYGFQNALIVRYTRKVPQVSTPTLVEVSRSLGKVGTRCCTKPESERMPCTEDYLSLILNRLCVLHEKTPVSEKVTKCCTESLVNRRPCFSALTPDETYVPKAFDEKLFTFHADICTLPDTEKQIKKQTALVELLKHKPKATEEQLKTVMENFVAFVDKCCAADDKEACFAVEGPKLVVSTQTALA
Chain of Alpha-bungarotoxin (Bungarus multicinctus) (P60615 whole entry, looked up): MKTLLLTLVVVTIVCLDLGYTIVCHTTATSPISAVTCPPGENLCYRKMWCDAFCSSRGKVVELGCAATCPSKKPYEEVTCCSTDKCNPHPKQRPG
Chain of Left-right determination factor 2 (Homo sapiens) (O00292 whole entry, looked up): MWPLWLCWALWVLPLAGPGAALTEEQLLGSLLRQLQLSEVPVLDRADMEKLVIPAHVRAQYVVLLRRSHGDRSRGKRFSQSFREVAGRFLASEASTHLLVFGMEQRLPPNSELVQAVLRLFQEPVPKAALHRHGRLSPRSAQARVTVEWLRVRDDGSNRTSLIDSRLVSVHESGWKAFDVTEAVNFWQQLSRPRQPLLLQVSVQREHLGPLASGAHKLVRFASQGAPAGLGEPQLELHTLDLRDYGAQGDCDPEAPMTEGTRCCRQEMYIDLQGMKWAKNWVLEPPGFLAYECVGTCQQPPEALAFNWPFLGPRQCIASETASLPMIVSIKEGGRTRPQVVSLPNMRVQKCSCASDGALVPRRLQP
Chain of Torsin-1A-interacting protein 1 (Homo sapiens) (Q5JTV8 whole entry, looked up): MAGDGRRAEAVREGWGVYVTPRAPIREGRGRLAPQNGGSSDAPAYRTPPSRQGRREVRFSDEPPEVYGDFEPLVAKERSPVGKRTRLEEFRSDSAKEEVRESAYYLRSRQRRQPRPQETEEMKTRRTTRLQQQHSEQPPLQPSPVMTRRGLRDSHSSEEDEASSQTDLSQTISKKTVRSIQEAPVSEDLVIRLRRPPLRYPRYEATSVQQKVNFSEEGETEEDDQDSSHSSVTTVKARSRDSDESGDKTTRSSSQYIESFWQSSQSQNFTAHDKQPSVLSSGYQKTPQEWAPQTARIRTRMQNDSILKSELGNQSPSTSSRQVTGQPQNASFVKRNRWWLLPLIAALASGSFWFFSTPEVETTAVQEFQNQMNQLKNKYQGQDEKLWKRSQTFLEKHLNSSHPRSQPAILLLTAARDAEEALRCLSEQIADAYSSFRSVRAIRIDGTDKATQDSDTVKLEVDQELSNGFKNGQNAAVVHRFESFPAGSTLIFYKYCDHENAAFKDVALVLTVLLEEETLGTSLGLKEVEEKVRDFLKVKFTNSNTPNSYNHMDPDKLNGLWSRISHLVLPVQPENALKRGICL

As to `C=CCNC(=O)[C@H]1[C@@H]2C(=O)O[C@@H](c3ccccc3)[C@@H](c3ccccc3)N2[C@@H](c2ccccc2OCCO)[C@]12C(=O)N(C(=O)OCCOC)c1ccccc12`, the composite z-score in [1] was 1.11; in [3], 0.142; in experiment [4], 0.336; in experiment [5] it was 0.287; in experiment [6], -0.124; in experiment [7], 0.0684. The composite z-score in [8] was 0.86; in experiment [9], 1.13; in experiment [10], 1.53; in [11], 0.813; in experiment [13], -0.161; in experiment [14], -0.153. Besides, the composite z-score in experiment [15] was 0.567; in [16], 1.96; in [17] it was 0.883; in experiment [18], 1.21; in experiment [19] it was 0.414; in experiment [20] it was 1.13. This compound also yielded a z-score in experiment [2] of -3.16. Moreover, in [12], the composite Z-score was -0.104 (inactive).
As to `COCCOC(=O)N1C(=O)[C@@]2(c3cc(C#CCCO)ccc31)[C@H](c1ccc(O)cc1)N1[C@H](c3ccccc3)[C@H](c3ccccc3)OC(=O)[C@H]1[C@@H]2C(=O)N1CCc2cc(OC)c(OC)cc2C1`, the composite z-score is 1.41 in experiment [1]; 1.14 in experiment [3]; 0.422 in [4]; -0.0529 in experiment [5]; 0.129 in experiment [6]; -0.153 in experiment [7]. The composite z-score in experiment [8] was 1.32; in experiment [9], 1.13; in [10] it was 1.11; in experiment [11] it was -0.997; in [13], 0.341; in experiment [14], 0.305. Moreover, the composite z-score in [15] is 0.345; in experiment [16] it was 1.48; in experiment [17] it was 1.07; in [18], 1.32; in [19], 0.789; in experiment [20], 1.06. Also, the z-score in experiment [2] is -0.561. Moreover, in [12], the composite Z-score is 0.454 (inactive).
Take `Cc1c(NC(=O)/C(C#N)=C/c2ccc(Cl)cc2)c(=O)n(-c2ccccc2)n1C`: the composite z-score in experiment [1] is -0.648; in experiment [3], 0.119; in experiment [4], 1.14; in [5] it was 0.629; in experiment [6], -0.0869; in experiment [7], -0.0503. Also, the composite z-score in experiment [8] is 0.486; in experiment [9], 1.58; in experiment [10] it was 0.766; in experiment [11], 0.87; in experiment [13] it was 0.029; in experiment [14], -0.145. For the same compound, the composite z-score in experiment [15] turned out to be 0.229; in experiment [16], 1.65; in experiment [17], 0.761; in experiment [18] it was 0.396; in [19] it was 0.122; in [20], 0.736. The same compound displayed a z-score in [2] of -0.871. In addition, the composite Z-score in experiment [12] was 1.5 (inactive).
Turning to `C=CCC(OC(C)=O)[C@@H]1[C@@H](N(Cc2ccc(-c3cccc(C(F)(F)F)c3)o2)C(=O)Cc2ccc(F)cc2)c2cc(OCCCO)ccc2N1C(=O)c1ccc2ccccc2c1` (stereo not given in full), the composite z-score in experiment [1] is -1.18; in experiment [3], -0.72; in experiment [4], -0.681; in [5], -0.214; in experiment [6], -0.0548; in [7], -0.221. Moreover, the composite z-score is -0.624 in [8]; 0.0175 in experiment [9]; -0.318 in [10]; -0.229 in experiment [11]; -0.0813 in experiment [13]; -0.117 in [14]. Further, the composite z-score in [15] was -0.351; in experiment [16], 0.0261; in [17] it was -0.211; in experiment [18] it was -0.749; in [19], -0.0715; in [20], -1.35. Besides, the z-score in experiment [2] was -0.735. The composite Z-score in experiment [12] is -0.0127 (inactive).
As for `CC=CC(O)C1C=CC2C(=O)N(C)C(=O)C2N1NC(=O)OC(C)(C)C` (stereo not given), the composite z-score was -1.08 in experiment [1]; 0.478 in [3]; 0.127 in experiment [4]; -0.516 in [5]; -0.101 in [6]; -0.206 in [7]. The composite z-score in [8] was -0.135; in [9], 0.512; in [10], 0.277; in experiment [11], 1.03; in [13], 0.0687; in experiment [14], -0.173. Further, the composite z-score is 0.774 in [15]; 0.439 in [16]; 0.826 in [17]; -0.0008 in [18]; 0.204 in experiment [19]; 0.0815 in experiment [20]. Further, the z-score in [2] was 0.381. Also, the composite Z-score in experiment [12] is 0.397 (inactive).
